# Measured values taken from PubChem BioAssay (EPA / NIEHS).
# Results filed as inconclusive are left out. Active and inactive are the calls of the source. The calls were made as follows: active = hit-call score of the fitted dose curve at least 0.9, where 1 is the maximum; inconclusive = response in the unintended direction; inactive = score below 0.9.
# Target: AR (gene 367) (UniProt P10275)
# Assay: ACEA_AR_antagonist_80hr: ACEA Biosciences xCELLigence Real-Time Cell Analysis on Androgen Receptor Antagonism for Proliferation (AID 2283787);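 also: 22Rv1 human prostate cancer cells with growth followed by electrical impedance; hits lower the impedance growth signal relative to DMSO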
# Summary of the method: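 Using 22Rv1 cells held in assay medium, we dosed compounds (100 uM maximum final, 1:4 serial, eight points, 0.5% DMSO at top) and recorded cell-electrode impedance; the 80 hr timepoint was analyzed against DMSO.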
# Sequence of AR (gene 367) (P10275 whole entry, looked up): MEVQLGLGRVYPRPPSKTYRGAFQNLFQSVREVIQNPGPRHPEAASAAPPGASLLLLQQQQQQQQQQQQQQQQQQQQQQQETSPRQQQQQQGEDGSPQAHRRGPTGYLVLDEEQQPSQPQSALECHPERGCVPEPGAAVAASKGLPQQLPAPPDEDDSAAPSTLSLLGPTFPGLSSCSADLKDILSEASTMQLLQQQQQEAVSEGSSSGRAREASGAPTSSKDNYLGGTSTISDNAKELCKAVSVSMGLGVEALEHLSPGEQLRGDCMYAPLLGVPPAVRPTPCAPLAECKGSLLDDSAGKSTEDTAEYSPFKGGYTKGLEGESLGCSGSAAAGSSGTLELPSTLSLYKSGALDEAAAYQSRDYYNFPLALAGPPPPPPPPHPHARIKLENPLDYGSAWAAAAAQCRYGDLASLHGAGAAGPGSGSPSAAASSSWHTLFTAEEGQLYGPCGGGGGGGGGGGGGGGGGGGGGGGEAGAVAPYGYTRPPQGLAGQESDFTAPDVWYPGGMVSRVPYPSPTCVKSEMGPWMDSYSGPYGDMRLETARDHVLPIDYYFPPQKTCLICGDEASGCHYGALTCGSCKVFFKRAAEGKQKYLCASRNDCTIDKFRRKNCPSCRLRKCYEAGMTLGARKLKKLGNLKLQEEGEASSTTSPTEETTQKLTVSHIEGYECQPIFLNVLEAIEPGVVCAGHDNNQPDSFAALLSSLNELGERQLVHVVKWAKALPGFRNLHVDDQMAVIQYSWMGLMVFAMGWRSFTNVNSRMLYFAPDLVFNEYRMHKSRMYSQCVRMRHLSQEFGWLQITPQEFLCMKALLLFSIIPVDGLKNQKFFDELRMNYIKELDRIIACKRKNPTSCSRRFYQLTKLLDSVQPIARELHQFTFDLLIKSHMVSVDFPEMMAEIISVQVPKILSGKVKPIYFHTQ
SMILES,outcome,AC50
CC(C)=CCC[C@H](C)CCO,inactive,–
O=c1cc(-c2ccccc2)oc2ccccc12,–,0.0284 µM (active)
Oc1ccc(Cl)cc1Cc1cc(Cl)ccc1O,–,10.2 µM (active)
CCCc1ccc(OC)cc1,inactive,–
CC(C)(C)c1ccc(-c2ccc(C(C)(C)C)cc2)cc1,inactive,–
CCCCC/C=C\CCC=O,inactive,–
CC(C)c1ccc2cc(C(C)C)ccc2c1,inactive,–
